2 compounds from PubChem BioAssay (EPA / NIEHS) can be followed below.

Read-out in assay [1]: Protein phosphatase 2A (PPP2R4), PTPA (gene 5524)
Put plainly: LTEA_HepaRG_PPP2R4: Life Technologies and Expression Analysis (LTEA) Assay for Protein phosphatase 2A (PPP2R4) using HepaRG (AID 2283522). Conditions: mRNA level, 48 h; actives raise or lower the signal. In a few lines:
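HepaRG, 48 h exposure, 8-pt half-log series from 100 uM, 0.5% DMSO vehicle, duplicates. Readout: PPP2R4 mRNA, Fluidigm qRT-PCR, housekeeping-normalized. Bidirectional curve fit vs DMSO baseline.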

Read-out in assay [2]: Phosphatase and tensin (PTEN), PTEN (gene 5728)
Put plainly: LTEA_HepaRG_PTEN: Life Technologies and Expression Analysis (LTEA) Assay for Phosphatase and tensin (PTEN) using HepaRG (AID 2283523). Conditions: mRNA level, 48 h; actives raise or lower the signal. The essentials: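 Expression of PTEN is quantified in the human liver line HepaRG following two days of dosing (top concentration 100 uM, half-log dilutions, 0.5% DMSO). Values derive from bidirectional curve fitting relative to DMSO controls.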

Read-out in assay [3]: solute carrier (SLC22A1), SLC22A1 (gene 6580)
Put plainly: LTEA_HepaRG_SLC22A1: Life Technologies and Expression Analysis (LTEA) Assay for solute carrier (SLC22A1) using HepaRG (AID 2283524).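 As to AC50: differentiated human HepaRG liver cells in serum-free induction medium.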 The settings on record: mRNA level, 48 h; actives raise or lower the signal. The essentials: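 Transcript induction or suppression of SLC22A1 in human HepaRG cultures is scored after 48 h chemical treatment, with DMSO (0.5%) as baseline for bidirectional fitting. Concentrations span eight half-log points topping at 100 uM.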

Read-out in assay [4]: Pyruvate Dehydrogenase Kinase 4 (PDK4), PDK4 (gene 5166)
Put plainly: LTEA_HepaRG_PDK4: Life Technologies and Expression Analysis (LTEA) Assay for Pyruvate Dehydrogenase Kinase 4 (PDK4) using HepaRG (AID 2283525). The settings on record: mRNA level, 48 h; actives raise or lower the signal. In a few lines:
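Eight-point, half-log concentration series (max 100 uM, 0.5% DMSO) applied to differentiated HepaRG cells for 48 h in duplicate. Endpoint: PDK4 mRNA induction or repression by qRT-PCR against DMSO baseline.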

Read-out in assay [5]: NAD(P)H dehydrogenase [quinone] 1 (NQO1), NQO1 (gene 1728)
Put plainly: LTEA_HepaRG_NQO1: Life Technologies and Expression Analysis (LTEA) Assay for NAD(P)H dehydrogenase [quinone] 1 (NQO1) using HepaRG (AID 2283526). The settings on record: mRNA level, 48 h; actives raise or lower the signal. In a few lines: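 qRT-PCR read-out (Fluidigm TaqMan), normalized to three housekeeping genes, after 48 h chemical exposure of HepaRG cells. Concentrations: eight points, top 100 uM, half-log steps, 0.5% DMSO vehicle. Gain or loss of signal fitted relative to DMSO.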

Read-out in assay [6]: Nuclear factor erythroid 2-related factor 2 (Homo sapiens) (UniProt Q16236)
Put plainly: LTEA_HepaRG_NFE2L2: Life Technologies and Expression Analysis (LTEA) Assay for Nuclear factor erythroid 2-related factor 2 (NFE2L2) Transcription Factor using HepaRG (AID 2283527). The settings on record: mRNA level, 48 h; actives raise or lower the signal. In a few lines:
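Human liver HepaRG line treated in duplicate for 48 h with an eight-point series topping at 100 uM. Gene expression of NFE2L2 by qRT-PCR, bidirectionally fitted against the vehicle control.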

Read-out in assay [7]: succinate dehydrogenase complex iron sulfur subunit B (SDHB), SDHB (gene 6390)
Put plainly: LTEA_HepaRG_SDHB: Life Technologies and Expression Analysis (LTEA) Assay for succinate dehydrogenase complex iron sulfur subunit B (SDHB) using HepaRG (AID 2283528). Conditions: mRNA level, 48 h; actives raise or lower the signal. In a few lines:
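HepaRG, 48 h exposure, 8-pt half-log series from 100 uM in 0.5% DMSO, duplicates. Readout: SDHB mRNA by Fluidigm qRT-PCR vs housekeeping genes; bidirectional fit relative to DMSO.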

Read-out in assay [8]: Signal transducer and activator of transcription 3 (Homo sapiens) (UniProt P40763)
Put plainly: LTEA_HepaRG_STAT3: Life Technologies and Expression Analysis (LTEA) Assay for Signal transducer and activator of transcription (STAT3) using HepaRG (AID 2283529). The settings on record: mRNA level, 48 h; actives raise or lower the signal. The essentials: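 In this transcriptional endpoint, HepaRG cultures receive test chemicals at up to 100 uM for 48 h, tested in duplicate. STAT3 mRNA is normalized to ACTB, GAPDH and POLR2A.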

Read-out in assay [9]: solute carrier (SLCO1B1), SLCO1B1 (gene 10599)
Put plainly: LTEA_HepaRG_SLCO1B1: Life Technologies and Expression Analysis (LTEA) Assay for solute carrier (SLCO1B1) using HepaRG (AID 2283530). The settings on record: mRNA level, 48 h; actives raise or lower the signal. In a few lines: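 SLCO1B1 transcript levels were quantified by TaqMan qRT-PCR using three housekeeping genes for normalization. This followed 48 h chemical exposure (100 uM top, half-log, 8 points, 0.5% DMSO) of HepaRG liver cells, with gain or loss fitted relative to DMSO.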

Read-out in assay [10]: sulfotransferase 2A1 (SULT2A1), SULT2A1 (gene 6822)
Put plainly: LTEA_HepaRG_SULT2A1: Life Technologies and Expression Analysis (LTEA) Assay for sulfotransferase 2A1 (SULT2A1) using HepaRG (AID 2283531). Conditions: mRNA level, 48 h; actives raise or lower the signal. In a few lines: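 Expression change of SULT2A1, by qRT-PCR with three housekeeping-gene normalization, was scored bidirectionally versus DMSO. Cells: differentiated HepaRG, dosed in duplicate for 48 h across 8 points, highest 100 µM, half-log dilution, 0.5% DMSO.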

Read-out in assay [11]: Transforming Growth Factor (TGFA), TGFA (gene 7039)
The assay is described as follows: LTEA_HepaRG_TGFA: Life Technologies and Expression Analysis (LTEA) Assay for Transforming Growth Factor (TGFA) using HepaRG (AID 2283532). Conditions: mRNA level, 48 h; actives raise or lower the signal. In a few lines: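 Gene expression of TGFA was quantified by qRT-PCR after human HepaRG cells were treated for 48 h with test chemicals (eight concentrations, highest 100 uM, 0.5% DMSO). Activity in either direction was fitted relative to DMSO.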

Read-out in assay [12]: Transforming Growth Factor (TGFB1), TGFB1 (gene 7040)
Put plainly: LTEA_HepaRG_TGFB1: Life Technologies and Expression Analysis (LTEA) Assay for Transforming Growth Factor (TGFB1) Transporter using HepaRG (AID 2283533). Conditions: mRNA level, 48 h; actives raise or lower the signal. In a few lines:
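TGFB1 transcript measured by qRT-PCR with normalisation to three housekeeping genes (ACTB, GAPDH, POLR2A); human HepaRG line treated in duplicate for 48 hr with an 8-point series topping at 100 uM, 0.5% DMSO vehicle, bidirectionally fitted.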

Read-out in assay [13]: TIMP1, TIMP1 (gene 7076)
The assay is described as follows: LTEA_HepaRG_TIMP1: Life Technologies and Expression Analysis (LTEA) Assay for TIMP1 using HepaRG (AID 2283534). The settings on record: mRNA level, 48 h; actives raise or lower the signal. In a few lines:
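Bidirectional change in TIMP1 transcript versus 0.5% DMSO, measured by TaqMan qRT-PCR with three housekeeping genes for normalization. HepaRG human liver cells dosed 48 h in duplicate, top concentration 100 uM with half-log dilutions.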

Read-out in assay [14]: Tumor necrosis factor receptor 1 (TNFRSF1A), TNFRSF1A (gene 7132)
Put plainly: LTEA_HepaRG_TNFRSF1A: Life Technologies and Expression Analysis (LTEA) Assay for Tumor necrosis factor receptor 1 (TNFRSF1A) using HepaRG (AID 2283535). The settings on record: mRNA level, 48 h; actives raise or lower the signal. In a few lines: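 mRNA measured by qRT-PCR (TaqMan, Fluidigm arrays) against ACTB/GAPDH/POLR2A housekeepers after 48 h chemical exposure of HepaRG cells. Top concentration 100 uM, half-log 8-point series, duplicates; vehicle 0.5% DMSO, both fit directions.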

Read-out in assay [15]: Thyroid Hormone Responsive (THRSP), THRSP (gene 7069)
The assay is described as follows: LTEA_HepaRG_THRSP: Life Technologies and Expression Analysis (LTEA) Assay for Thyroid Hormone Responsive (THRSP) using HepaRG (AID 2283536). Conditions: mRNA level, 48 h; actives raise or lower the signal. In a few lines: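 Cell model: human HepaRG, approx. 100,000 cells/well, 0.5% DMSO vehicle. Exposure lasts 48 h; phenobarbital 1 mM serves as induction positive control. Gene expression is measured by qRT-PCR against three endogenous control genes.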

Read-out in assay [16]: UDP glucuronosyltransferase (UGT1A1), UGT1A1 (gene 54658)
Put plainly: LTEA_HepaRG_UGT1A1: Life Technologies and Expression Analysis (LTEA) Assay for UDP glucuronosyltransferase (UGT1A1) using HepaRG (AID 2283538). The settings on record: mRNA level, 48 h; actives raise or lower the signal. In a few lines: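 HepaRG, 48 h chemical exposure (top 100 uM, half-log 8-pt, 0.5% DMSO vehicle), duplicate wells; qRT-PCR (TaqMan, Fluidigm array) for UGT1A1 mRNA, housekeeping-normalized; bidirectional curve fit vs DMSO baseline.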

Read-out in assay [17]: UDP glucuronosyltransferase (UGT1A6), UGT1A6 (gene 54578)
The assay is described as follows: LTEA_HepaRG_UGT1A6: Life Technologies and Expression Analysis (LTEA) Assay for UDP glucuronosyltransferase (UGT1A6) using HepaRG (AID 2283539). Conditions: mRNA level, 48 h; actives raise or lower the signal. In a few lines: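 Expression was quantified by TaqMan qRT-PCR on Fluidigm arrays with ACTB/GAPDH/POLR2A normalization and bidirectional fitting against 0.5% DMSO. HepaRG cells (~100,000/well) were treated in duplicate for 48 h at eight half-log concentrations up to 100 uM in serum-free induction medium.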

Read-out in assay [18]: X-box binding protein 1 (XBP1), XBP1 (gene 7494)
Put plainly: LTEA_HepaRG_XBP1: Life Technologies and Expression Analysis (LTEA) Assay for X-box binding protein 1 (XBP1) using HepaRG (AID 2283540). The settings on record: mRNA level, 48 h; actives raise or lower the signal. The essentials: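 XBP1 transcript by qRT-PCR (housekeeping-normalized: ACTB, GAPDH, POLR2A) after 48 h chemical treatment of HepaRG cells, 8-point half-log series topping at 100 uM, vehicle 0.5% DMSO. Gain and loss of signal fitted relative to DMSO.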

Assay [19] is described as follows: LTEA_HepaRG_LDH_cytotoxicity: Cytotoxicity Assessment in the Life Technologies and Expression Analysis (LTEA) Assay (AID 2283563; active = hit-call score of the fitted dose curve at least 0.9, where 1 is the maximum;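 as to AC50: LDH activity released into spent culture medium as a marker of cell death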). The essentials: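 LDH release into culture medium read after 48 h chemical treatment of HepaRG cells. Duplicate wells, eight-point half-log series topping at 100 uM, 0.5% DMSO vehicle and baseline.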

The structures appear in SMILES notation. Active and inactive are the calls of the source. The calls were made as follows, unless noted: active = hit-call score of the fitted dose curve at least 0.9, where 1 is the maximum; inactive = score below 0.9.

Nuclear factor erythroid 2-related factor 2 (Homo sapiens), sequence (Q16236 whole entry, looked up): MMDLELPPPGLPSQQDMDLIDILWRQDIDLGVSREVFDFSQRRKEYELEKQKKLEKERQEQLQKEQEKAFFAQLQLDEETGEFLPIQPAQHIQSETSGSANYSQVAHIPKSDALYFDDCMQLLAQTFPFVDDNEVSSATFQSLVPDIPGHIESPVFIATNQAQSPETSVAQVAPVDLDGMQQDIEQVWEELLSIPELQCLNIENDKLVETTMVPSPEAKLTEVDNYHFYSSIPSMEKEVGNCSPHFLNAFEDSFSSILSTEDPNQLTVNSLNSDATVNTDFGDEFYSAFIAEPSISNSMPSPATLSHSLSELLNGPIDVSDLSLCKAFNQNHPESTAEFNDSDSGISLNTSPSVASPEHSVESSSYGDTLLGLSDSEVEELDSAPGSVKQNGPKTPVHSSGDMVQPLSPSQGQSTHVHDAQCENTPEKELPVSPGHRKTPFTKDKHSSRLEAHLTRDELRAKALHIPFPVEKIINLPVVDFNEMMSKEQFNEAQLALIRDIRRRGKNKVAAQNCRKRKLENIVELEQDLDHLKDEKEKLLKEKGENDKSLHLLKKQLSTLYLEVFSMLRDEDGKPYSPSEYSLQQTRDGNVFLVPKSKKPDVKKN
Signal transducer and activator of transcription 3 (Homo sapiens), sequence (P40763 whole entry, looked up): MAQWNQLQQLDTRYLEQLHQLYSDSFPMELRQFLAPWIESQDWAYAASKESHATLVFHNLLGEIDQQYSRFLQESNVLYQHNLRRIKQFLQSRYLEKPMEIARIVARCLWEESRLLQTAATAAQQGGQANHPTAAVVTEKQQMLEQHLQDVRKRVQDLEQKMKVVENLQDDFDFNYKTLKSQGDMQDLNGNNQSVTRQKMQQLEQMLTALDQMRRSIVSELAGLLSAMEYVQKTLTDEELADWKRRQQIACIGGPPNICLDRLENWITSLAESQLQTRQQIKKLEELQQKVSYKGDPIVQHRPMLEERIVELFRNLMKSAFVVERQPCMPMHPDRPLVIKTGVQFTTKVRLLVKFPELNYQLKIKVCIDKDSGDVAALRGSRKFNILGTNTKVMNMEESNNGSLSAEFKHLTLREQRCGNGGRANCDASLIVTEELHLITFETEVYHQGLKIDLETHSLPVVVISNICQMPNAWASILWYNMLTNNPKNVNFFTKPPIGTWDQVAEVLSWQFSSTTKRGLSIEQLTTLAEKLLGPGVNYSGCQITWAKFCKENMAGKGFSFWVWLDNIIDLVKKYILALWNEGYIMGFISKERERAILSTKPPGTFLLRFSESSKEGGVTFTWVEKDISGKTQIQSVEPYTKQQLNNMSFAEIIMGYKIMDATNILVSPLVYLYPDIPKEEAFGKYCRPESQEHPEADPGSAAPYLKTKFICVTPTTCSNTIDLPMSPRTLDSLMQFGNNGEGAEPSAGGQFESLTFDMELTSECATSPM

What is called AC50 is the concentration at which the activity in the assay is half-maximal. For `C=C(C)[C@H]1Cc2c(ccc3c2O[C@@H]2COc4cc(OC)c(OC)cc4[C@@H]2C3=O)O1`, the AC50 in assay [1] was 50 µM (active); in [3] it was 1.95 µM (active); in [4], 13.2 µM (active); in assay [6], 7.62 µM (active); in assay [7] it was 0.358 µM (active); in assay [9] it was 12.3 µM (active). For the same compound, the AC50 in assay [10] was 13.2 µM (active); in assay [11], 7.78 µM (active); in assay [13], 11.1 µM (active); in [14], 50 µM (active); in assay [15], 1.36 µM (active); in [16], 23.7 µM (active). For the same compound, the AC50 in assay [17] was 23.4 µM (active); in assay [19] it was 6.74 µM (active). For the same compound, the call in assay [2], in [5], in assay [8], in [12] and in assay [18] was inactive.
For the compound `CC1=NNC(=O)N(/N=C/c2cccnc2)C1`, the result in assay [1], in [2], in assay [3], in assay [4], in assay [5] and in assay [6] was inactive. Moreover, the call in [7], in assay [8], in [9], in [10], in assay [11] and in assay [12] was inactive. In addition, the compound was called inactive in assay [13], in assay [14], in [16], in [17], in assay [18] and in assay [19]. Besides, in assay [15], the AC50 was 12.9 µM (active).
